Test results as given in article PMC12670160, “A drug-repurposing screen of FDA- and EMA-approved drugs identifies two NF-κB inhibitors active against eumycetoma” (Journal of Antimicrobial Chemotherapy, 2025).
Structures can show the parent of a compound that is named as a salt. Where two headings read alike, the source gives them in different places. Out of some 5,300 compounds screened, about 130 (2.5%) showed an effect of 50% or more. The list comes from a sample in which strong results are over-represented; it also holds similar structures and randomly drawn compounds.

Tested on: M. mycetomatis strain mm55
Conditions: primary screen, metabolic activity vs growth control, 96 h, 2 µM, inhibitor

| SMILES | % viability [%] | % viability (Madurella mycetomatis metabolic activity at 2µM (%)) [%] |
| --- | --- | --- |
| C/C=C/C1=C(C(=O)O)N2C(=O)[C@@H](NC(=O)[C@H](N)c3ccc(O)cc3)[C@H]2SC1 [ONC0004213, cefprozil] | 75.17 |  |
| COC(=O)[C@H](CCCNC(=N)N)NS(=O)(=O)c1ccc(C)cc1 [ONC0004976, tame] | 63.05 |  |
| Oc1ccc([C@H]2COc3cc(O)ccc3C2)cc1 [ONC0004406, equol] | 119.9 |  |
| CC(=O)OC[C@H](N)C(=O)O.Cl [ONC0000420, oacetyllserine hcl] | 77.43 |  |
| C=C[C@@]1(C)CC(=O)[C@]2(O)[C@@]3(C)[C@@H](O)CCC(C)(C)[C@@H]3[C@H](OC(=O)CCN(C)C)[C@H](OC(C)=O)[C@@]2(C)O1 [ONC0002915, colforsindaproate] | 95.97 |  |
| N=C(N)c1ccc(-c2ccc(-c3ccc(C(=N)N)cc3)o2)cc1 [ONC0003070, furamidine] | 108.4 |  |
| N=C(N)/N=C(\N)N1CCOCC1 [ONC0005372, moroxydine hydrochloride] | 114.7 |  |
| CN1c2c(nc(N)[nH]c2=O)NC[C@@H]1CNc1ccc(C(=O)N[C@@H](CCC(=O)O)C(=O)O)cc1 [ONC0002220, levomefolate calcium] | 182.5 |  |
| CC(C)(N)CC12CC3CC(CC(C3)C1)C2 [ONC0004056, somantadine] | 120.7 |  |
| CCC(=O)OCC(=O)C1(OC(=O)CC)[C@H](C)C[C@H]2C3[C@H](Cl)CC4=CC(=O)C=C[C@]4(C)[C@H]3[C@@H](O)C[C@@]21C (stereo partly drawn) [ONC0002939, alclometasonedipropionate] | 82.49 |  |
| CC(=O)N[C@@H](CSSC[C@H](NC(C)=O)C(=O)O)C(=O)O [ONC0002807, nnü¾Œ“ ¼ü¾˜³ ¼diacetyllcystine] | 85.92 |  |
| C[C@H]1CC2C([C@@H](O)C[C@@]3(C)C2CC[C@]3(O)C(=O)COC(=O)CCC(=O)O)[C@@]2(C)C=CC(=O)C=C12 (stereo partly drawn) [ONC0003156, methylprednisolone sodium succinate] | 82.41 |  |
| CC[C@H](NC(C)C)[C@H](O)c1ccc(O)c2[nH]c(=O)ccc12 (racemic) [ONC0000846, procaterol] | 72.96 |  |
| O=C1c2ccccc2-c2c(NCCc3ccccc3)c(=O)[nH]c3cccc1c23 [ONC0001816, brd7389] | 84.69 |  |
| CC(=O)Nc1c(I)c(C(=O)O)c(I)c(N(C)C(C)=O)c1I [ONC0002767, metrizoic acid] | 98.58 |  |
| CC(=O)NC1=NN(C(C)=O)C(C)(c2ccccc2)S1 (stereo not drawn) [ONC0002658, k858] | 49.67 |  |
| COC(=O)N[C@H](C(=O)N1CC2(CC2)C[C@H]1c1ncc(-c2ccc3c(c2)C(F)(F)c2cc(-c4ccc5nc([C@@H]6[C@H]7CC[C@H](C7)N6C(=O)[C@@H](NC(=O)OC)C(C)C)[nH]c5c4)ccc2-3)[nH]1)C(C)C [ONC0001967, ledipasvir] | 73.81 |  |
| Clc1ccc(CCC(Cn2ccnc2)Sc2c(Cl)cccc2Cl)cc1 (stereo not shown) [ONC0005620, butoconazole] | 76.6 |  |
| [2H]C([2H])([2H])C(=O)Nc1c(I)c(C(=O)O)c(I)c(C(=O)NC)c1I [ONC0002149, iothalamic acidd3] | 66.44 |  |
| Cc1cc(C(=O)Nc2nc3cccc(Cl)c3n2[C@@H]2CCCCN(C(=O)/C=C/CN(C)C)C2)ccn1 [ONC0001107, nazartinib] | 39.34 |  |
| O=C1c2ccccc2NC2=CCCCCN12 [ONC0003231, 78910tetrahydroazepino21bquinazolin126hone] | 99.72 |  |

| SMILES | % viability [%] | % viability (Madurella mycetomatis metabolic activity at 2µM (%)) [%] |
| --- | --- | --- |
| Cn1c(Nc2ccc(C(F)(F)F)cc2)nc2cc(Oc3ccnc(-c4ncc(C(F)(F)F)[nH]4)c3)ccc21 [ONC0005005, raf265 chir265] | 41.37 |  |
| CCNCCS(=O)(=O)NC[C@@]1(c2ccccc2)SC(NC(=O)C(C)(C)C)=NN1C(=O)C(C)(C)C [ONC0000804, litronesib] | 77.28 |  |
| O=C1NC(=O)/C(=C\c2cccc(C(F)(F)F)c2)S1 [ONC0004444, smi4a] | 130.7 |  |
| CC(C)NC(=O)COc1cccc(-c2nc(Nc3ccc4[nH]ncc4c3)c3ccccc3n2)c1 [ONC0001882, slx2119] | 46.69 |  |
| Nc1nc2c(ncn2[C@@H]2O[C@H](CO)[C@@H](O)[C@H]2O)c(=S)[nH]1 [ONC0004689, thioguanosine] | 121.6 |  |
| [2H]C([2H])([2H])C(O)(CCO[C@@H](C)[C@H]1CC[C@H]2/C(=C/C=C3/C[C@@H](O)C[C@H](O)C3=C)CCC[C@]12C)C([2H])([2H])[2H] [ONC0001868, maxacalcitol] | 112.3 |  |
| O=C(O)CCn1c2c(c3ccccc31)C[C@H](NS(=O)(=O)c1ccc(F)cc1)CC2 [ONC0000918, ramatroban] | 93.57 |  |
| C[C@H](N)[C@H](O)c1cccc(O)c1 [ONC0003110, metaraminol bitartrate] | 76.38 |  |
| CN1CCN2c3c(cccc31)[C@@H]1CN(CCCC(=O)c3ccc(F)cc3)CC[C@@H]12 [ONC0001244, lumateperone tosylate] | 56.09 |  |
| N[C@H](CSC(c1ccccc1)(c1ccccc1)c1ccccc1)C(=O)O [ONC0001742, strityllcysteine] | 48.39 |  |
| COc1cc([S+](C)[O-])ccc1-c1nc2ncccc2[nH]1 (stereo not shown) [ONC0002956, sulmazole] | 88.35 |  |
| CCOc1ccc2nc(SCCN3CCOCC3)[nH]c2c1 [ONC0001849, fabomotizole hydrochloride] | 108.3 |  |
| CO[C@H]1/C=C/O[C@@]2(C)Oc3c(C)c(O)c4c(O)c(c(/C=N/N5CCN(C6CCCC6)CC5)c(O)c4c3C2=O)NC(=O)/C(C)=C\C=C\[C@H](C)[C@H](O)[C@@H](C)[C@@H](O)[C@@H](C)[C@H](OC(C)=O)[C@@H]1C [ONC0002002, rifapentine] | 77.39 |  |
| CC(C)C[C@@H](N)C(=O)N[C@H]1C(=O)N[C@@H](CC(N)=O)C(=O)N[C@H]2C(=O)N[C@H]3C(=O)N[C@H](C(=O)N[C@H](C(=O)O)c4cc(O)cc(O)c4-c4cc3ccc4O)[C@H](O)c3ccc(c(Cl)c3)Oc3cc2cc(c3O[C@@H]2O[C@H](CO)[C@@H](O)[C@H](O)[C@H]2O[C@H]2C[C@](C)(N)[C@H](O)[C@H](C)O2)Oc2ccc(cc2Cl)[C@H]1O [ONC0002123, norvancomycin hydrochloride] | 86.02 |  |
| COc1cc(-c2ccc(/N=N/c3ccc4c(S(=O)(=O)O)cc(S(=O)(=O)O)c(N)c4c3O)c(OC)c2)ccc1/N=N/c1ccc2c(S(=O)(=O)O)cc(S(=O)(=O)O)c(N)c2c1O [ONC0002750, chicagoskyblue6b] | 94.85 |  |
| C[C@@H]1CCCN1CCc1cc2cc(-c3ccc(C#N)cc3)ccc2o1 [ONC0003444, abt 239 tartrate] | 49.56 |  |
| CS(=O)(=O)c1ccc(-c2cnc(N)c(C(=O)Nc3ccccc3)n2)cc1 [ONC0004547, ve821] | 76.73 |  |
| CC(C)(C)c1ccc(C(=O)Nc2cn3cc(-n4ccnc4)ccc3n2)cc1 [ONC0000079, tcask10] | 88.09 |  |
| CC1(C)OC2(C)C(O)CC1CC2O (stereo not shown) [ONC0003817, epomediol] | 42.26 |  |
| COC1/C=C/OC2(C)Oc3c(C)c(O)c4c(O)c(c(/C=N/N=C/N5CCCCC5)c(O)c4c3C2=O)NC(=O)/C(C)=C\C=C\C(C)C(O)C(C)C(O)C(C)C(OC(C)=O)C1C (stereo not shown) [ONC0003798, fce22250] | 33.52 |  |
| Nc1ccc(C(=O)Oc2ccccc2)c(O)c1 [ONC0003304, phenyl aminosalicylate] | 56.4 |  |

| SMILES | % viability [%] | % viability (Madurella mycetomatis metabolic activity at 2µM (%)) [%] |
| --- | --- | --- |
| N[C@@H](CC(=O)O)C(=O)O [ONC0005584, lasparticacid] | 67.27 |  |
| CSC[C@H](N)C(=O)O [ONC0003388, smethylcysteine] | 83.56 |  |
| COc1cc(CC2NCCc3cc(O)c(O)cc32)cc(OC)c1OC (stereo not shown) [ONC0002165, trimethoquinol] | 66.75 |  |
| CCOC(=O)Nc1c[n+](N2CCOCC2)no1 [ONC0000636, molsidomine] | 75.33 |  |
| N[C@@H](CC(=O)N1CCn2c(nnc2C(F)(F)F)C1)Cc1n[nH]c2c(F)c(F)ccc12 [ONC0001660, pk44 phosphate] | 33.36 |  |
| O=C(O)CN(CCN(CC(=O)O)CC(=O)O)CCN(CC(=O)O)CC(=O)O [ONC0005602, pentetic acid] |  | 107.7 |
| CO[C@H]1C[C@H](O[C@H]2CC[C@@]3(C)[C@H](CC[C@@H]4[C@@H]3CC[C@]3(C)[C@@H](C5=CC(=O)OC5)[C@@H](OC(C)=O)C[C@]43O)C2)O[C@@H](C)[C@@H]1O [ONC0000896, oleandrin] | 70.17 |  |
| C/C(O)=C(\C#N)C(=O)Nc1ccc(C(F)(F)F)cc1 [ONC0000878, teriflunomide] | 64.9 |  |
| O=c1c2ccccc2nc2n1CCc1c-2[nH]c2ccccc12 [ONC0004955, rutaecarpine rutecarpine] | 80.68 |  |
| CCCCOc1ccc(C(=O)Nc2ccc(F)cc2F)cc1 [ONC0005047, vu 0357121 vu 0357121 vu 0357121] | 78.07 |  |
| c1ccc2c(Cc3c[nH]c4ccccc34)c[nH]c2c1 [ONC0003447, diindolylmethane] | 68.22 |  |
| CC(=O)NC1[C@@H](O)OC(CO)[C@@H](O)[C@H]1O (stereo partly shown) [ONC0002960, nacetylmannosamine] | 104.5 |  |
| NC(N)=NCCC[C@H](N)C(=O)NCC(=O)N[C@@H](CC(=O)O)C(=O)N[C@@H](CO)C(=O)O [ONC0002282, argglyaspser] | 101.1 |  |
| CCS(=O)(=O)N1CCC[C@@H]2CN3CCc4cc(OC)ccc4[C@@H]3C[C@@H]21 [ONC0002617, rs79948] | 85.43 |  |
| C=C[C@H]1C[N@@]2CC[C@H]1C[C@H]2[C@H](O)c1ccnc2ccc(OC)cc12 [ONC0003402, quinine] | 78.04 |  |
| C/C=C1\NC(=O)[C@H]2CSSCC/C=C/[C@H](CC(=O)N[C@H](C(C)C)C(=O)N2)OC(=O)[C@H](C(C)C)NC1=O [ONC0000722, romidepsin] | 49.6 |  |
| COc1cc(-n2c(S)nc3ccccc3c2=O)c(Cl)cc1Cl [ONC0004315, mdivi1] | 127.2 |  |
| Cc1cc(-c2ccc(/N=N/c3ccc4c(S(=O)(=O)O)cc(S(=O)(=O)O)c(N)c4c3O)c(C)c2)ccc1/N=N/c1ccc2c(S(=O)(=O)O)cc(S(=O)(=O)O)c(N)c2c1O [ONC0003296, evans blue] | 49.05 |  |
| N[C@@H](CC(=O)N1CCn2c(nnc2C(F)(F)F)C1)Cc1cc(F)c(F)cc1F [ONC0004045, sitagliptin phosphate] | 93.31 |  |
